Many of the other results were omitted from the sample, so hits are more common in it than they were.
BoNT-F LC inh: blocks Botulinum neurotoxin F light chain protease; inhibition, % at 10 µM; Multiplex microsphere protease cleavage assay, flow cytometry; 360,000 tested, 0.22% active; AID 588497; in the data active = inhibition above about 35%, passing the limit was not always enough; inconclusive = no clear call, values can overlap the other calls; also: plate controls were buffer without enzyme for full effect and enzyme alone for no effect
TcdB GH inh: inhibitors of Clostridioides difficile toxin B glycohydrolase | inhibition, % at 9.99 µM | 350,000 tested, 0.24% active | P18177 | TcdB glycohydrolase enzymatic assay, plate reader; in the data active = inhibition above about 10%
Autofluor counter: compound fluorescence in toxin protease inhibitor counterscreen | compound autofluorescence counterscreen, microsphere flow cytometry; stronger effect = higher value | fluorescence intensity (concentration not given with the values) | 360,000 tested, 3.1% active; in the data active = fluorescence intensity above about 16000; inconclusive = no clear call, values can overlap the other calls
Anthrax LF prot: anthrax lethal factor protease inhibition. multiplex microsphere protease cleavage assay, LF. inhibition, % at 10 µM. 360,000 tested, 0.12% active. AID 588501. P15917; also: plate controls were buffer without enzyme for full effect and enzyme alone for no effect
BoNT-A LC inh2: blocks Botulinum neurotoxin A light chain protease. multiplex microsphere protease substrate cleavage, flow cytometry. inhibition, % at 10 µM. 360,000 tested, 0.17% active. AID 588499; also: plate controls were buffer without enzyme for full effect and enzyme alone for no effect
The depositor's hits bear a star; ? = inconclusive; . = not tested or not shown. Rule as the data show it, unless noted: active = inhibition above about 30%; inconclusive = no clear call, values can overlap the other calls; inactive = below that.

SMILES | BoNT-F LC inh | TcdB GH inh | Autofluor counter | Anthrax LF prot | BoNT-A LC inh2
O=C(CSc1nnc2scc(-c3ccccc3)n12)NCC1CCCO1 (stereo unspecified) | -4 | . | 21160* | 1 | -2
COc1ccc(NC(=O)C2CCN(S(=O)(=O)c3ccc(C)cc3)CC2)cc1OC | -7 | . | 25551* | 0 | -4
C[C@H](O)C#Cc1ccc([C@H]2[C@H]3CN(C(=O)Nc4ccccc4)CCCCN3[C@H]2CO)cc1 | . | 1 | . | . | .
Cc1noc(C)c1C(=O)OC(C(=O)NC1CCCC1)c1ccc(F)cc1 (stereo unspecified) | -6 | 1 | 22114* | -1 | -5
CC(C)CCNC(=S)NC1CCCC1 | 5 | . | 20284* | -3 | 4
CCC(=O)N(C)C[C@@H]1Oc2cc(-c3ccccc3)ccc2S(=O)(=O)N([C@H](C)CO)C[C@H]1C | . | 0 | . | . | .
O=C(C[C@H]1C[C@@H]2c3cc(NC(=O)C4CCOCC4)ccc3O[C@@H]2[C@H](CO)O1)NCc1ccccc1 | . | -1 | . | . | .
CC1CN(c2nc3c(c(=O)n(C)c(=O)n3C)n2Cc2c(Cl)cccc2Cl)CC(C)O1 (stereo unspecified) | 3 | 0 | 4723 | 0 | 0
COc1ccc(/C=C2/SC(=O)N(CC(=O)NCCC(C)C)C2=O)cc1OC | 1 | . | 4196 | 2 | -1
CN1C(=S)SC(C)(NO)C1(C)C (stereo unspecified) | -11 | -3 | 18153* | -6 | -9
COc1ccc(C(=O)NCc2ccccc2OC)c(OC)c1 | -3 | . | 20943* | -2 | ?
C[C@H](N)c1nnc(SCc2ccc(Cl)cc2Cl)o1 | -10 | . | 25593* | -4 | -5
CCCOc1ccc(-c2nnc(-c3ccco3)o2)cc1 | 1 | . | 21565* | 1 | 0
COc1cccc(-c2ccc([C@H]3[C@@H](CO)N4C(=O)CN(C(=O)c5ccncc5)C[C@@H]34)cc2)c1 | . | 0 | . | . | .
COc1ccc(NC(=O)Nc2ccc3c(c2)C(=O)N([C@@H](C)CO)C[C@@H](C)[C@@H](CN(C)C(=O)C2CCCCC2)OCCCC[C@@H](C)O3)cc1 | . | -8 | . | . | .
Cc1ccc(C)c(NC(=S)NNC(=O)c2csc(C(C)C)c2)c1 | -3 | . | 22879* | 1 | 1
O=C1Nc2ccccc2C1=Nc1ccccc1-c1ccccc1 | -3 | 10* | 3371 | -3 | 0
COc1ccccc1OCc1ccc(C(=O)N2N=C(C(F)F)CC2(O)C(F)F)o1 (stereo unspecified) | -4 | . | 16851* | -1 | -3
Cc1cccc(C)c1NC(=O)CSc1nnc(Cn2nnc(-c3ccccc3)n2)n1-c1ccccc1 | 0 | . | 19692* | 1 | ?
Cc1ccc(CSc2nnc(-c3cccnc3)n2N)cc1 | -4 | . | 23095* | 0 | -1
Cc1[nH]c(=O)[nH]c(=O)c1S(=O)(=O)NCC12CC3CC(CC(C3)C1)C2 | -3 | . | 21375* | 0 | ?
CC1CCCCN1C(=O)c1ccc(C(=O)N2CCCCC2C)cc1 (stereo unspecified) | 4 | . | 21133* | 0 | 3
Cc1ccc(S(=O)(=O)Nc2cccc3c2O[C@@H](CN(C)C(=O)Nc2ccc4c(c2)OCO4)[C@@H](C)CN([C@@H](C)CO)C3=O)cc1 | . | -1 | . | . | .
CCN(c1ccc(NC(=O)COC(=O)c2ccc(S(=O)(=O)N3CCCC3)cc2)cc1)C(C)C | -10 | . | 24507* | -5 | -3
c1coc(CN2CNc3nc4ccccc4n3C2)c1 | 2 | 1 | 4172 | 5 | 0
SMILES | BoNT-F LC inh | TcdB GH inh | Autofluor counter | Anthrax LF prot | BoNT-A LC inh2
O=C(NCCc1ccccn1)C1CC(=O)N(Cc2ccccc2Cl)C1 (stereo unspecified) | 0 | . | 19830* | -2 | ?
C=CCn1c(=O)[nH]c2cc(C(=O)N3CCN(c4cc(C)ccc4C)CC3)ccc2c1=O | 2 | . | 16226* | -2 | 0
O=C(COc1ccccc1)Nc1ccc(-c2nnc(-c3ccco3)o2)cc1 | 6 | . | 2413 | 0 | 0
O=C(/C=C/c1ccco1)NC(=S)Nc1ccccc1N1CCOCC1 | 0 | . | 23214* | 1 | 0
Cc1ccccc1C(=O)NCCCn1ccnc1 | 37* | 0 | 3866 | -1 | 0
COCC(=O)Nc1ccc2c(c1)[C@H]1C[C@H](CC(=O)NC3CCCC3)O[C@H](CO)[C@H]1O2 | . | -1 | . | . | .
CCC1Oc2ccccc2N(CC(=O)NCCc2ccc(OC)c(OC)c2)C1=O (stereo unspecified) | 3 | . | 4155 | -1 | 0
O=C(N/N=C/c1cccs1)C1CC(=O)N(c2ccccc2)C1 (stereo unspecified) | 3 | . | 20162* | -2 | 1
Cc1ccc(CNC(=O)c2cc(C)nn2-c2ccccc2)cc1 | 1 | 0 | 4071 | -2 | 0
Cc1cc(C2C(C#N)=C(N)SC(N)=C2C#N)c(C)s1 | 40* | . | 4324 | 13 | 18
C[C@H](CO)N1C[C@H](C)[C@H](CN(C)C)OCCCC[C@H](C)Oc2ccc(NS(=O)(=O)c3cn(C)cn3)cc2C1=O | . | 0 | . | . | .
O=C(NC1CCCCC1)N[C@H]1CC[C@@H](CC(=O)N2CCOCC2)O[C@@H]1CO | . | 0 | . | . | .
O=C(c1ccc2c(c1)OCO2)N1C[C@H]2[C@@H](c3ccccc31)[C@@H](CO)N2Cc1ccccc1Cl | . | 0 | . | . | .
